Consider 10 compounds from PubChem BioAssay (NCATS).

Assay [1] has as its target Peroxisome proliferator-activated receptor delta (Homo sapiens) (UniProt Q03181). Put plainly: qHTS assay for small molecule agonists of peroxisome proliferator-activated receptor delta signaling (AID 588534).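 Note: 0% = DMSO basal wells and 100% = positive control agonist at 10 µM.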 Summed up: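 Fluorescence from CCF4 substrate cleavage by beta-lactamase reporter, read 2 hrs at RT, measured agonist activity. Compounds were tested with 18 hrs exposure at 37 C. Concentration-response data fitted to Hill equation.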
(In general: qHTS replaces the single test concentration by a dilution series.)

A short description of assay [2]: qHTS assay for small molecule antagonists of peroxisome proliferator-activated receptor delta signaling (AID 588535; active = well fitted inhibition curve with a large enough effect in the signal ratio, with a control signal flat, not every such curve was filed as active; the % refers to the signal ratio;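 for max response: cells co-treated with a PPAR-delta agonist as stimulator during compound exposure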). The conditions noted are these: HEK293T PPARd-UAS-bla, beta-lactamase FRET ratio, 18 h; 460 nm channel. In short, it runs like this:
(§1)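 Reporter: UAS-bla under PPAR-delta response element, HEK293T host. Medium: 2% charcoal/dextran FBS. Dosing: titration, 18 hrs, 37 C. Detection: CCF4, 2 hrs RT, 405 ex/460 and 530 em.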

The target of assay [3] is Peroxisome proliferator-activated receptor delta (Homo sapiens) (UniProt Q03181). The assay is described as above. In short, it runs like this:
as §1

Assay [4] has as its target Peroxisome proliferator-activated receptor gamma (Homo sapiens) (UniProt P37231). Put plainly: qHTS assay for small molecule agonists of peroxisome proliferator-activated receptor gamma signaling (AID 588536; active = well fitted curve in the direction sought with a large enough effect in the signal ratio, with a control signal flat, not every such curve was filed as active; the % refers to the signal ratio;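 note: 0% = DMSO basal wells and 100% = rosiglitazone at 2 µM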). Summed up: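 GeneBLAzer PPAR-gamma-UAS-bla HEK293 cells in 1% charcoal/dextran-treated FBS medium were treated 16 h at 37 C with compounds. Beta-lactamase activity was read by CCF4 ratio (460/530 nm). Response was normalized to 2 uM rosiglitazone (100%) and DMSO, then Hill-fitted for EC50 and efficacy.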

The target is the same in assay [5]. Put plainly: qHTS assay for small molecule antagonists of peroxisome proliferator-activated receptor gamma signaling (AID 588537; active = well fitted inhibition curve with a large enough effect in the signal ratio, with a control signal flat, not every such curve was filed as active; the % refers to the signal ratio;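 note: reporter cells co-stimulated with 50 nM rosiglitazone agonist during compound treatment; % of control where 0% means no effect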). Summed up:
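We seeded GeneBLAzer HEK293 reporter cells at 3000 per well, allowed 6-6.5 h attachment at 37 C, then co-treated with test compound titrations and 50 nM rosiglitazone overnight (16 h). Inhibition was quantified from 460/530 nm emission ratios.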

The nature of assay [6]: qHTS assay for small molecule agonists of retinoid X receptor alpha signaling (AID 588544).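 For activation: 0% = DMSO basal wells and 100% = reference agonist.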 The settings on record: HEK293T RXRa-UAS-bla, beta-lactamase reporter, 18 h; 530 nm emission.
Assay [7] addresses Retinoic acid receptor RXR-alpha (Homo sapiens) (UniProt P19793). The description is as above.
The target of assay [8] is Thyroid hormone receptor beta (Homo sapiens) (UniProt P10828). Put plainly: qHTS assay for small molecule agonists of thyroid hormone receptor beta signaling (AID 588545). In short, it runs like this:
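HEK 293 TR-UAS-bla; agonist mode; 18 hrs, 37 C; CCF4, ex 405/em 460 and 530 nm; norm. T3 10 nM = 100%, DMSO = 0%; Hill fit → EC50, efficacy.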

Assay [9] is described as follows: qHTS assay for small molecule antagonists of retinoid X receptor alpha signaling (AID 588546; active = well fitted inhibition curve with a large enough effect in the signal ratio, with a control signal flat, not every such curve was filed as active; the % refers to the signal ratio;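 note: cells stimulated with 9-cis-retinoic acid as agonist; % is set by controls: 0 for no effect and ±100 for the full control effect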). The settings on record: HEK293T RXRa-UAS-bla, beta-lactamase ratio, antagonist mode; measured here: W530 green channel, cytotoxicity proxy. In short, it runs like this: (§2)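 Beta-lactamase reporter inhibition, read as CCF4 fluorescence ratio (ex 405, em 460/530 nm) after 2 h at RT. HEK293T UAS-bla cells, 2500/well, were stimulated with 9-cis-RA at 500 or 100 nM final alongside test compound for 18 h at 37 C.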

Assay [10] addresses Retinoic acid receptor RXR-alpha (Homo sapiens) (UniProt P19793). The description is as above. The settings on record: HEK293T RXRa-UAS-bla, beta-lactamase ratio, antagonist mode. Summed up: as §2
In assay [11] the target is Thyroid hormone receptor beta (Homo sapiens) (UniProt P10828). Put plainly: qHTS assay for small molecule antagonists of thyroid hormone receptor beta signaling (AID 588547; active = well fitted inhibition curve with a large enough effect in the signal ratio, with a control signal flat, not every such curve was filed as active; the % refers to the signal ratio;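 note: cells stimulated with 0.4 nM T3 agonist during compound exposure; % is set by controls: 0 for no effect and ±100 for the full control effect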). The settings on record: TR-UAS-bla HEK293, beta-lactamase ratio, antagonist mode, 18 h. Summed up:
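TR-UAS-bla GripTite HEK293 cells in 2% charcoal/dextran FBS medium were preincubated 4 h at 37 C, given compound (0.59 nM to 92 uM) plus 0.4 nM T3 (final) for 18 h, then CCF4 for 2 h at RT; Hill fit gave IC50.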

The nature of assay [12]: qHTS assay for small molecule activators of the p53 signaling pathway (AID 651743; active = well fitted activation curve with a large enough effect in the signal ratio, not every such curve was filed as active; the % refers to the signal ratio; note: % of control where 0% means no effect). The settings on record: HCT-116 p53RE-bla, beta-lactamase FRET ratio, 16 h; activation: stronger effect = higher value. In short, it runs like this: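 Cell-based beta-lactamase reporter (p53 response elements, HCT-116 background). After a 5-hour preincubation, cells received compound for 16 hours at 37 C; substrate development ran 2 hours at room temperature.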

Assay [13] is described as follows: qHTS assay for small molecule activators of the nuclear factor-kappa B (NF-kB) signaling pathway (AID 651749; active = well fitted activation curve with a large enough effect in the signal ratio; the % refers to the signal ratio; note: % of control where 0% means no effect). The conditions noted are these: NF-kB-bla ME-180 cells, beta-lactamase FRET ratio, 16 h; activation: stronger effect = higher value. Summed up:
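Screening used 2,000 ME-180 reporter cells per well exposed to pinned compound (23 nL) or DMSO; after 16 hr at 37C, beta-lactamase expression under NF-kB control was assessed through FRET.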

A short description of assay [14]: qHTS assay for environmental chemicals that activate the Aryl hydrocarbon Receptor (AhR) signaling pathway (AID 651777; active = well fitted curve in the direction sought with a large enough effect; an effect the other way counts as inactive or inconclusive; note: % of control where 0% means no effect; nearly all actives have a fitted effect of over 15% in size). The settings on record: 1A2-DRE human hepatoma cells, luciferase, 24 h; activation: stronger effect = higher value. In short, it runs like this:
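AhR activation is scored as a rise in luciferase from a stable DRE–CYP1A2 promoter construct in human hepatoma cells. Treatment lasts 24 hr at 37 C; detection uses One-Glo after 30 min at room temperature.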

For assay [15], the target named is Peroxisome proliferator-activated receptor alpha (Homo sapiens) (UniProt Q07869). Put plainly: qHTS assay for small molecule agonists of the peroxisome proliferator-activated receptor alpha (PPARalpha) signaling pathway (AID 651778; active = well fitted curve in the direction sought with a large enough effect; an effect the other way counts as inactive or inconclusive; note: % of control where 0% means no effect). The settings on record: PathHunter PPARalpha complementation, chemiluminescence, 6 h; max response: stronger effect = higher value. In short, it runs like this: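 Cells plated at 2,000/well and held overnight at 37 C, 5% CO2, then compound added by pin tool for 6 hr; after PathHunter detection reagent and 60 min at room temperature, chemiluminescence from enzyme complementation was read.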

Assay [16] can be described thus: qHTS assay for small molecule agonists of the antioxidant response element (ARE) signaling pathway measured by Nrf2-dependant transcriptional activity - cell viability counter screen (AID 720653; active = well fitted curve in the direction sought with a large enough effect in the repeat runs; an effect the other way counts as inactive or inconclusive; note: % is set by controls: 0 for no effect and ±100 for the full control effect). The conditions noted are these: ARE-bla HepG2 viability, CellTiter-Glo ATP luminescence, 16 h; max response: stronger effect = lower value. Summed up: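 ARE-bla HepG2 cells (2,000/well) rested 5 hrs at 37C/5% CO2, then exposed to compounds in DMSO for 16 hrs. Viability was read in the same wells as intracellular ATP by luminescence, 30 min at room temperature after reagent addition.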

The nature of assay [17]: qHTS assay for cell viability of HEK293 cells (AID 743288; active = well fitted curve in the direction sought with a large enough effect; an effect the other way counts as inactive or inconclusive; note: % is set by controls: 0 for no effect and ±100 for the full control effect; nearly all actives have a fitted effect of over 50% in size). The settings on record: ATP luminescence (CellTiter-Glo), 18 h; max response: stronger effect = lower value. In short, it runs like this: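 Total intracellular ATP, measured with a luciferase-coupled reagent, indicates the number of viable HEK293 cells. Exposure to test chemicals lasts 18 h at 37 C in 1,536-well format at 2,000 cells/well.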

The nature of assay [18]: qHTS assay for cell viability of the p53RE-bla HCT-116 cell line (AID 743292; active = well fitted curve in the direction sought with a large enough effect; an effect the other way counts as inactive or inconclusive; note: % is set by controls: 0 for no effect and ±100 for the full control effect; nearly all actives have a fitted effect of over 55% in size). Summed up:
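Quantitative high-throughput format: compounds in DMSO were pinned onto p53RE-bla HCT-116 cells (4,000/well) and incubated 16 h at 37 C. Total intracellular ATP, read by CellTiter-Glo luminescence, reflects viable cell number.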

Assay [19] addresses Nuclear receptor subfamily 1 group I member 2 (Rattus norvegicus) (UniProt Q9R1A7). Put plainly: qHTS assay for small molecule activators of the rat pregnane X receptor (rPXR) signaling pathway (AID 651751; call rule not given here; note: 0% is about no effect). The conditions noted are these: rPXR reporter cells, luciferase (One-Glo), 24 h.
The nature of assay [20]: qHTS assay for small molecule activators of the human pregnane X receptor (PXR) signaling pathway (AID 720659; call rule not given here; note: 0% is about no effect).
Assay [21] can be described thus: qHTS assay for small molecule agonists of the antioxidant response element (ARE) signaling pathway measured by Nrf2-dependant transcriptional activity (AID 720636; active = well fitted curve in the direction sought with a large enough effect in the repeat runs; an effect the other way counts as inactive or inconclusive;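 note: HepG2 cells with an ARE-driven luciferase reporter; % of control where 0% means no effect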). In short, it runs like this: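 First, ARE-luc HepG2 cells attached for 6 hr at 37 C in 1% dialyzed FBS medium. Next, compound or DMSO was added and incubated 16 hr. Finally, ONE-Glo reagent was added and luminescence measured after 30 min.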

Assay [22] in a line: Cell Viability - LYMP2-004 (AID 966; active = well fitted curve in the direction sought with a large enough effect; an effect the other way counts as inactive or inconclusive;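 note: plate controls were DMSO only for no effect and tetraoctylammonium bromide control for full effect; nearly all actives have a fitted effect of over 65% in size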). Summed up:
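Cells seeded 2500/well, rested 5 hr at 37 C, dosed across a concentration series, incubated 24 hr at 37 C, then CellTiter-Glo added for 30 min at room temperature and luminescence read. Hill fitting gave AC50.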

The nature of assay [23]: Cell Viability - LYMP2-025 (AID 976; active = well fitted curve in the direction sought with a large enough effect; an effect the other way counts as inactive or inconclusive;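 note: plate controls were DMSO only for no effect and tetraoctylammonium bromide control for full effect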). Summed up: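 Seed 2500 LYMP2-025 cells/well; 5 hr at 37 C; add compound; 24 hr at 37 C; add CellTiter-Glo; 30 min RT; read luminescence. AC50 from Hill-modelled concentration-response.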
Assay [24] in a line: S16 Schwann cell PMP22 intronic element beta-lactamase assay (AID 624044).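 Note: 0% = DMSO and -100% = potassium clavulanate positive control; nearly all actives have a fitted effect of over 15% in size.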 The conditions noted are these: S16 rat Schwann cells, PMP22 element beta-lactamase FRET, 24 h; ratio activity, negative = inhibition: at 38.3 µM (top of the series). Summed up:
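Rat S16 Schwann cells with beta-Lac driven by a PMP22 intronic element, compound-treated 24 h at 37 °C. LiveBLAzer FRET B/G read: 460 nm normalized to potassium clavulanate vs DMSO; 535 nm FRET as viability; concentration-effect curves classified.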

Assay [25] has as its target Vitamin D3 receptor (Homo sapiens) (UniProt P11473). Put plainly: qHTS assay for small molecule antagonists of vitamin D receptor signaling (AID 588541).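 Note: receptor activated by calcitriol during compound treatment; % is set by controls: 0 for no effect and ±100 for the full control effect.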 In short, it runs like this: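 VDR-UAS-bla HEK293T cells (2000/well, 2% charcoal-stripped FBS) were treated with titrated compounds plus 1-alpha,25-dihydroxyvitamin D3 (50 nM or 3 nM final) for 16 h at 37 C. CCF4 beta-lactamase fluorescence was read; Hill fits gave IC50.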

For assay [26] the target is unchanged. Put plainly: qHTS assay for small molecule agonists of vitamin D receptor signaling (AID 588543).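 Note: 0% = DMSO basal and 100% = reference agonist control.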 Summed up: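 Agonist-mode beta-lactamase reporter: HEK293T VDR-UAS-bla cells in charcoal-stripped 2% FBS, compound series 16 h 37 C, CCF4 2 h RT. EC50 from Hill fit, scaled against DMSO and 50 nM calcitriol control.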
A short description of assay [27]: qHTS assay for small molecule agonists of the antioxidant response element (ARE) signaling pathway (AID 651741; active = well fitted activation curve with a large enough effect in the signal ratio; the % refers to the signal ratio; note: % of control where 0% means no effect). In short, it runs like this:
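Compounds in DMSO are pinned onto HepG2 ARE-bla cells (2,000/well) that were preincubated 5 h; plates stay 16 h at 37 C, then beta-lactamase activity is detected with LiveBLAzer B/G substrate by fluorescence.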

Records with an inconclusive call do not appear. Calls of active or inactive are those of the source. Unless noted, calls come from the whole dose curve.

Peroxisome proliferator-activated receptor alpha (Homo sapiens), sequence (Q07869 whole entry, looked up): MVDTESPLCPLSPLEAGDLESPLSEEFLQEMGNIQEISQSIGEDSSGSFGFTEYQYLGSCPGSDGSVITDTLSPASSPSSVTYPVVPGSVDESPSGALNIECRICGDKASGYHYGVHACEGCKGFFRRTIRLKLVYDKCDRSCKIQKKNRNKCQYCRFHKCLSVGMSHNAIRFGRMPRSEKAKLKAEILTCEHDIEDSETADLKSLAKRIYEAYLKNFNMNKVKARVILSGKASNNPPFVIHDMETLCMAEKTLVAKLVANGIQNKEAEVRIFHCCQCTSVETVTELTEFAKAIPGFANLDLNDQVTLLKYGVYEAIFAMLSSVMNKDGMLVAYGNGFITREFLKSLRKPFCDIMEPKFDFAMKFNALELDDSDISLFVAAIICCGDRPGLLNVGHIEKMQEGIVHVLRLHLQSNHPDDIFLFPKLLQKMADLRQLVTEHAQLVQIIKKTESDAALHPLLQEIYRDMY
Nuclear receptor subfamily 1 group I member 2 (Rattus norvegicus), sequence (Q9R1A7 whole entry, looked up): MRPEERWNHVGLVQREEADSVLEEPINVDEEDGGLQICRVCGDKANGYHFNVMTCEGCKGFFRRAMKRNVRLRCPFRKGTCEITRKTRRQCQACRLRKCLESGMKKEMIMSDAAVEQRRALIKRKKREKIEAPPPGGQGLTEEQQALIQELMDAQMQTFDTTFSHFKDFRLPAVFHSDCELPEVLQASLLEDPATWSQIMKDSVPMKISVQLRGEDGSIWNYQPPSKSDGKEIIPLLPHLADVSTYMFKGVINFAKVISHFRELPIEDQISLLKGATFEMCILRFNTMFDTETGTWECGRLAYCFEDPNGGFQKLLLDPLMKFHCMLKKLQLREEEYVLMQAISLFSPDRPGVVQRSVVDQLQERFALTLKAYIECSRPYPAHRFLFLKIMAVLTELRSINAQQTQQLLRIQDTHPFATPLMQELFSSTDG
Vitamin D3 receptor (Homo sapiens), sequence (P11473 whole entry, looked up): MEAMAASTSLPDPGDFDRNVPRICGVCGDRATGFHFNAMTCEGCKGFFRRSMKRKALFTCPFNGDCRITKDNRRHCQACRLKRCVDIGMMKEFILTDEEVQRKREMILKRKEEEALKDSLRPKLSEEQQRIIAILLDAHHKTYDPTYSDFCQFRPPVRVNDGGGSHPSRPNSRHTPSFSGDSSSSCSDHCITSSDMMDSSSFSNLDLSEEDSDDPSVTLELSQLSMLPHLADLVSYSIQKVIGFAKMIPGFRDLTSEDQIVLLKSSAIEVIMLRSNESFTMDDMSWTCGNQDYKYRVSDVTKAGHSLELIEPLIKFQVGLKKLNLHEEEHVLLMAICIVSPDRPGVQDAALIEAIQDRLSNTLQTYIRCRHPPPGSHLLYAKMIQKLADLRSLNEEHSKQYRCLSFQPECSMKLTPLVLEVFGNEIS
Peroxisome proliferator-activated receptor delta (Homo sapiens), sequence (Q03181 whole entry, looked up): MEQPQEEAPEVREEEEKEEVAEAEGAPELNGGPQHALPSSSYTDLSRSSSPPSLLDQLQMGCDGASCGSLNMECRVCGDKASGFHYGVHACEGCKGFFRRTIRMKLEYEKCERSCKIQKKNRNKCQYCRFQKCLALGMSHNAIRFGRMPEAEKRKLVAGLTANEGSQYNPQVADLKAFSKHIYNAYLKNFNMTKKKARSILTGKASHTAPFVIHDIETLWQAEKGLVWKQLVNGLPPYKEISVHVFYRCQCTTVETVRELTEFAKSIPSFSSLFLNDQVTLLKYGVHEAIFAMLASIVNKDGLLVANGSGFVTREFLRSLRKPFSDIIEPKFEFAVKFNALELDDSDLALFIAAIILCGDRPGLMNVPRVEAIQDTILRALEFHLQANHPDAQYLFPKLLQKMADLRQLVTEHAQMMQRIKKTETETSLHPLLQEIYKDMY
Peroxisome proliferator-activated receptor gamma (Homo sapiens), sequence (P37231 whole entry, looked up): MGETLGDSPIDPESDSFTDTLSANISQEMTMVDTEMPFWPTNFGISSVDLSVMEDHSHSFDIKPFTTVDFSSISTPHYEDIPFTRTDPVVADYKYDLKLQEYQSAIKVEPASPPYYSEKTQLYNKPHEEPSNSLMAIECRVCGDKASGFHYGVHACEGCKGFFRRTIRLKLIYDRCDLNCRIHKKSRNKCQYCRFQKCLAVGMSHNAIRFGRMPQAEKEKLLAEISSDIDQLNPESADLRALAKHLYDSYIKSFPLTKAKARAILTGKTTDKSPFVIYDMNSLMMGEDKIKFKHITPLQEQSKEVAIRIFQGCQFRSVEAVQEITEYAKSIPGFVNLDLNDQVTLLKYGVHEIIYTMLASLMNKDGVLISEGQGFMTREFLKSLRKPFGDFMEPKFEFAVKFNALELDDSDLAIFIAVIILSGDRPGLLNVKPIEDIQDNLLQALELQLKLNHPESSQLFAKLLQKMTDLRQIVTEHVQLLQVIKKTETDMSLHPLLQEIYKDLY
Retinoic acid receptor RXR-alpha (Homo sapiens), sequence (P19793 whole entry, looked up): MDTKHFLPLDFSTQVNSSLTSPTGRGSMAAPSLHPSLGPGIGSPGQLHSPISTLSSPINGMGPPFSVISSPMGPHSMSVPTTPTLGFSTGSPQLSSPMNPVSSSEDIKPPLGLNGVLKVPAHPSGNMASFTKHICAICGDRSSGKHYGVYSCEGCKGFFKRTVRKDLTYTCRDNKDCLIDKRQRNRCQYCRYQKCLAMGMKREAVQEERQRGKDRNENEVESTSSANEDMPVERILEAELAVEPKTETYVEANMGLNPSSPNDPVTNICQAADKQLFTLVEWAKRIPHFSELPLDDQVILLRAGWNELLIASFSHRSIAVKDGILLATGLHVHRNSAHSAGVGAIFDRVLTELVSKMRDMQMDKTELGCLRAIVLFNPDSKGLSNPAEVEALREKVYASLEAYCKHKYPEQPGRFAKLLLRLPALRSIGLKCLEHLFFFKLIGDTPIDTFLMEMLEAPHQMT
Thyroid hormone receptor beta (Homo sapiens), sequence (P10828 whole entry, looked up): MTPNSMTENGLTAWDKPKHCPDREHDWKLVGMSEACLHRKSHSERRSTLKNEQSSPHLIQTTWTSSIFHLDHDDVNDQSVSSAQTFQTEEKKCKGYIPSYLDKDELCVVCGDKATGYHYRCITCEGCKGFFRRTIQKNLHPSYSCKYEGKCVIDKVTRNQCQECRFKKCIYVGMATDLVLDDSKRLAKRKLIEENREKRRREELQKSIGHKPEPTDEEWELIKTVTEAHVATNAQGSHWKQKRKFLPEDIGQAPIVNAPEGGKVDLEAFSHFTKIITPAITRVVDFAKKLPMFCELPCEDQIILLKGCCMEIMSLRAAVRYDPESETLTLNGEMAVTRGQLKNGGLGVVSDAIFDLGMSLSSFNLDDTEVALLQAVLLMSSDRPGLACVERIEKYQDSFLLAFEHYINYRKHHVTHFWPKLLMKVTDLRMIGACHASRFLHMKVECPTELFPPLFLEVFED

As to `Nc1ccccc1S(=O)(=O)O`, the compound was called inactive in [1].
In the case of `CC(=NC#N)N(C)Cc1ccc(Cl)nc1`, the compound was called inactive in assay [1] and in [20]. For the same compound, the max response in [2] is 24.8%; in assay [6], -1.69%; in assay [9], -1.52%; in [10] it was -19.1% (inactive); in [15], -1.88% (inactive); in assay [16], -5.31% (inactive). In addition, the max response was -11.8% (inactive) in assay [17] and 2.55% (inactive) in assay [19]. Further, the Potency entry in assay [3], in assay [4], in [5], in [7], in assay [8] and in assay [18] was “inactive” in each case. For the same compound, the activity change % (negative = inhibition) in assay [11] is -1.79% (inactive). The activation is -5.43% (inactive) in [12], -0.278% (inactive) in assay [13] and 0.519% (inactive) in [14].
For the compound `CC(C)C(C(=O)OC(C#N)c1cccc(Oc2ccccc2)c1)c1ccc(Cl)cc1` (stereo unspecified), the outcome in assay [1] was inactive. Also, the max response in assay [2] was -0.258%; in [15], 0.669% (inactive); in assay [16] it was -14.8% (inactive); in [17] it was -26.6% (inactive). The Potency result in assay [3], in assay [4], in assay [5], in [21] and in assay [18] was “inactive” in each case. The activation was 0.961% (inactive) in assay [12] and 2.62% (inactive) in [14].
Consider `Cc1ccccc1`, for which the Potency entry in assay [22], in assay [23] and in assay [24] was “inactive” throughout. The outcome in assay [1] was inactive.
As for `CC(C)COC(=O)COc1cc(Cl)c(Cl)cc1Cl`, in assay [1], the result was inactive.
`[CH3][Sn]([CH3])([Cl])[Cl]`: the result in [1], in assay [26] and in assay [20] was inactive. The max response in assay [2] was 1.89%; in assay [6] it was -7.56%; in assay [9], -2.31%; in assay [10], -24.3% (inactive); in [16], 3.28% (inactive); in assay [17], -9.37% (inactive). The max response in assay [19] was -0.47% (inactive). For the same compound, the Potency result in assay [3], in assay [4], in assay [5], in assay [25], in assay [7] and in assay [8] was “inactive” throughout. Also, the Potency entry in [21] and in assay [18] was “inactive” throughout. Also, the activity change % (negative = inhibition) in [11] is 0.969% (inactive). Besides, the activation in assay [13] is 0.645% (inactive); in assay [14] it was -0.285% (inactive).
On to `CN(C)C(=O)Nc1ccccc1`, for which, in assay [1], the compound was classed as inactive.
As for `Cc1ccc(Br)cc1`, the outcome in assay [1] was inactive.
In the case of `C=CCOc1nc(OCC=C)nc(OCC=C)n1`, in [1], the call was inactive.
`CC1=NNC(=O)N(/N=C/c2cccnc2)C1`: the compound was called inactive in [1], in assay [26] and in assay [20]. Further, the Potency entry in assay [4], in [5], in assay [25], in [7], in assay [27] and in assay [21] was “inactive” each time. Moreover, the max response in [6] is -7.06%; in [9], -9.27%; in [10], -13.2% (inactive); in assay [15], -0.256% (inactive); in assay [16] it was -9.52% (inactive); in assay [17], -11.1% (inactive). In assay [19], the max response was -1.81% (inactive). For the same compound, in assay [11], the activity change % (negative = inhibition) is -22% (inactive). For the same compound, the activation in assay [12] was 3.81% (inactive); in assay [14], -0.299% (inactive).
